Test results as given in the supplement of paper PMC11624193, “Coupling cellular drug-target engagement to downstream pharmacology with CeTEAM” (Nature Communications, 2024).
Counter-ions that a name gives are not always drawn. A number with no mark means an inactive call.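 How the source made its calls: active = log2 fold change beyond 2 SD from the library mean after excluding viability outliers; inactive = within 2 SD.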

Target: PARP1 L713F-nLuc biosensor (HCT116) (UniProt P09874)
Test: PARP1 L713F-nLuc/akaLuc ratio relative to DMSO control (biosensor stabilization) (fold change); higher = more PARP1 biosensor stabilization (target engagement / stabilizer), active = hit call of the paper
Conditions: stock concentration (mM; final µM = stock mM x 1): 10; 24 h

Sequence of PARP1 L713F-nLuc biosensor (HCT116) (P09874 whole entry L713F, looked up): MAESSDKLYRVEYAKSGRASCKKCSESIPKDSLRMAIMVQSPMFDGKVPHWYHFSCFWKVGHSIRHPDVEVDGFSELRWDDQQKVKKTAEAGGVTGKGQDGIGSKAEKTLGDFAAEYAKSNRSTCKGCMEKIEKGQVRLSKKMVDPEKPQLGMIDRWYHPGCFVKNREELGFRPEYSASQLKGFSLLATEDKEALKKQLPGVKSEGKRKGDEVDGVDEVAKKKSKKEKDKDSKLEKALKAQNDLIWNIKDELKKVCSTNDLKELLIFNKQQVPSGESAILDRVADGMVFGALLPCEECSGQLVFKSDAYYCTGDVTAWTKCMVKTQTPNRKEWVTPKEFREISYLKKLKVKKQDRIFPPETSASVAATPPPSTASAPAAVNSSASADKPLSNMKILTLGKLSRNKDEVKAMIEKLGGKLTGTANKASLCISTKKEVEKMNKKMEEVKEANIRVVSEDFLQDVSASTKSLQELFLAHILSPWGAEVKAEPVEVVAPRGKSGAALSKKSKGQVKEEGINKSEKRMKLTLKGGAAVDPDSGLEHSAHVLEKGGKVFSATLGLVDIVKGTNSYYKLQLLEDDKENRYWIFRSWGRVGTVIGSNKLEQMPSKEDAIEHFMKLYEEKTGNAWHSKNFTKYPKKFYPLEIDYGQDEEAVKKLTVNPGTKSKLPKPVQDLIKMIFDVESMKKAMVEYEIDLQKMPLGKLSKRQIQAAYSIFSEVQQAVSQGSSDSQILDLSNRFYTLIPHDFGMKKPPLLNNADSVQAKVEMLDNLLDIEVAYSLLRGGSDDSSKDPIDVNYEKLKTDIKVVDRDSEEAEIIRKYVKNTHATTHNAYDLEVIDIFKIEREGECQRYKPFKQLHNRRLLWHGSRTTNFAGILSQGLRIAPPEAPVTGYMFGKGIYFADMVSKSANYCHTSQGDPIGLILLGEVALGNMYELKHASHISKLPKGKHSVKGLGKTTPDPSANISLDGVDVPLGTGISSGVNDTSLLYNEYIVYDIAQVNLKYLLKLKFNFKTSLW

Structure (SMILES)	PARP1 L713F-nLuc/akaLuc ratio
CNCCN(C)Cc1c[nH]nc1-c1ccc(O[C@H]2C[C@H](OCCC3CCOCC3)C2)cc1	0.64
CCCCCOC(=O)Nc1nc(=O)n([C@@H]2O[C@H](C)[C@@H](O)[C@H]2O)cc1F [Capecitabine]	0.759
Cc1csc(-c2nnc(Nc3ccc(Oc4ncccc4-c4ccnc(N)n4)cc3)c3ccccc23)c1	1.02
CN(C)C(=N)N=C(N)N [Metformin D6 (hydrochloride)]	1.08
CCCCCC1CC1CC1CC1CCCCCCCC(=O)OC (centres undefined)	1
CC(=O)Nc1ccccc1-c1cccc2c1[nH]c1ccccc12	0.622
CN(C)C(=O)c1ccc(S(=O)(=O)c2ccc(NC(=O)[C@@](C)(O)C(F)(F)F)c(Cl)c2)cc1	1.12
NC(=O)[C@@H]1CCCc2c1[nH]c1ccc(Cl)cc21 [(R)-Selisistat]	0.592
C/C=C(/C)C(=O)O[C@H]1Cc2cc3ccc(=O)oc3cc2OC1(C)C [Decursinol angelate]	0.885
COc1cc2cc(Oc3ccc4ccc(=O)oc4c3)c(=O)oc2cc1O [Daphnoretin]	0.72
COc1cc(C)c(/C=C/C(C)=C/C=C/C(C)=C/C(=O)O)c(C)c1C [Acitretin]	0.747
Cc1ccc(Oc2nc3cc(-c4ccc(-c5ccccc5)cc4)c(Cl)cc3[nH]2)cc1C(=O)O	0.635
CC(C)(O)[C@H]1CC[C@H](Nc2ccc3ncc(-c4cccc(C(F)(F)F)c4)n3n2)CC1	0.732
C=CC(=O)Nc1cccc(-c2c[nH]cc2CN(C)CCN)c1	1.61
CC(C)N(CCC(=O)c1ccc2ccccc2c1)Cc1ccccc1	0.841
O=C(O)c1cnn(-c2nc3cc(OC(F)(F)F)c(Cl)cc3[nH]2)c1	0.757
N=C(NC(=N)N1CCCC1)Nc1ccc(OC(F)(F)F)cc1	1.01

Structure (SMILES)	PARP1 L713F-nLuc/akaLuc ratio
CNC(=O)c1cnc(NC(=O)C2CC2)cc1Nc1cccc(-c2ncc(F)cn2)c1OC	0.696
O=C(O)CNC(=O)c1ncc(-c2cccc(Cl)c2)cc1O [Vadadustat]	1.03
NC[C@@](O)(c1ccc(Cl)cc1)c1ccc(-c2cn[nH]c2)cc1	0.809
Cc1cnc(-c2ccccc2C(C)C)nc1NCc1ccc(-n2ccnn2)cc1	0.718
C[C@@H]1CN(CC(=O)Nc2ccc3c(c2)Cc2cccc(-c4cc(=O)cc(N5CCOCC5)o4)c2S3)C[C@H](C)O1	0.788
Nc1nc(OCc2cc(Br)cs2)c2ncn(CCCCCCCCO[C@@H]3O[C@H](CO)[C@@H](O)[C@H](O)[C@H]3O)c2n1 [O6BTG-octylglucoside]	0.863
C=CC(=O)N1C[C@@H](Nc2ncnc3[nH]ccc23)CC[C@H]1C [(2R,5S)-Ritlecitinib]	1.05
O=c1[nH]cc(F)c(=O)[nH]1 [Fluorouracil (5-Fluoracil, 5-FU)]	0.702
CC(C)c1c(-c2cnn(C(C)(C)C)c2)nc2c(C#N)c[nH]n2c1=O	1.58
Nc1ncnc2c1ncn2[C@@H]1O[C@H](C(=O)N2CCN(CC(=O)Nc3cccc4c3CNC4=O)CC2)[C@@H](O)[C@H]1O [EB-47 (dihydrochloride)]	0.793
CC(CCc1ccccn1)(CCc1ccccn1)C(=O)c1ccccc1	1.27
Nc1ccn([C@@H]2O[C@H](CO)[C@@H](O)C2(F)F)c(=O)n1 [Gemcitabine]	0.416
CCS(=O)(=O)N1CCN(c2ccc(Nc3ncc(C(N)=O)c(NC4CC4)n3)cc2)CC1 [Cerdulatinib (hydrochloride)]	1.06
C[C@H](NC(=O)/C(C#N)=C/c1cccc(Br)n1)c1ccccc1	0.804
CCS(=O)(=O)N1CCC([C@@H](C)n2c(C)c(C(=O)NCc3c(OC)cc(C)[nH]c3=O)c3ccccc32)CC1 (racemic) [CPI-169 (racemate)]	1.12
O=C(Nc1ccccc1-c1cn2c(CN3CC[C@@H](O)C3)csc2n1)c1ccc2ccccc2c1	0.641
CC(C)n1cnc2c(NCCc3ccc(O)cc3)nc(-c3csc4ccccc34)nc21 [StemRegenin 1 (SR1)]	0.788
